According to the supplement of paper PMC11001985:

These targets were tested with C#CCNC(=O)CCSSCCC(=O)NCCc1ccc(C=O)c(C=O)c1 (assay: lysine labeling ratio R10:1 (500 µM / 50 µM probe), SILAC-ABPP in living cells; higher = lower intrinsic lysine reactivity toward the probe, active = 2 or less). Details: HeLa; probe concentrations 500 vs 50 µM.
How it was run: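 Measurements came from LC-MS/MS on a TIMS-TOF Pro of mixed SILAC light and heavy HeLa lysates after click to biotin-azide, trypsin digestion, neutravidin capture, DTT release and alkylation. Before lysis, the living cells sat in PBS at room temperature with 50 µM or 500 µM of an alkyne-tagged, disulfide-linked lysine probe, and labels were swapped forward and reverse. R per lysine is the median across both swap directions of the filtered median high-probe/low-probe MS1 peptide ratio. The cap is 20.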

Sequence of UniProt P02786 (P02786 whole entry, looked up): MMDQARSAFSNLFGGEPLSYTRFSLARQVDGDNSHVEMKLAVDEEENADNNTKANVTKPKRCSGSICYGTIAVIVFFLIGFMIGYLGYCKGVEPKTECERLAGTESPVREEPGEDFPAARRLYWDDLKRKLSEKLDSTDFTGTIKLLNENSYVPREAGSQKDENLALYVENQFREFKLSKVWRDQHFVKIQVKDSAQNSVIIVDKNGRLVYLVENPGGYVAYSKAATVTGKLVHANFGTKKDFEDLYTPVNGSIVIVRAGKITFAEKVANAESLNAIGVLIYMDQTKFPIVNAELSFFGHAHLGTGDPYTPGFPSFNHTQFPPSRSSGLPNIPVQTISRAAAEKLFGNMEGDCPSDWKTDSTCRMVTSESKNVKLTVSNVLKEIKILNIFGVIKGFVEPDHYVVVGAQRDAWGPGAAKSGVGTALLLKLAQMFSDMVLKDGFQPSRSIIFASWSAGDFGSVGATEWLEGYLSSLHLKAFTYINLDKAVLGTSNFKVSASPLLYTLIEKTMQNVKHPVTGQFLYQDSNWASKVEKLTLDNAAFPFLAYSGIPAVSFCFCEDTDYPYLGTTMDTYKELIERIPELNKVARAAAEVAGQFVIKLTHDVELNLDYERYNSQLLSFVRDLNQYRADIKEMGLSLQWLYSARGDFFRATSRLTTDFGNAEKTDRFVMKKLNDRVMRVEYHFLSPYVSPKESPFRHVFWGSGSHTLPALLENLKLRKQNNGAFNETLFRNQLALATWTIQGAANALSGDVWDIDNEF
Sequence of UniProt P35579 (P35579 whole entry): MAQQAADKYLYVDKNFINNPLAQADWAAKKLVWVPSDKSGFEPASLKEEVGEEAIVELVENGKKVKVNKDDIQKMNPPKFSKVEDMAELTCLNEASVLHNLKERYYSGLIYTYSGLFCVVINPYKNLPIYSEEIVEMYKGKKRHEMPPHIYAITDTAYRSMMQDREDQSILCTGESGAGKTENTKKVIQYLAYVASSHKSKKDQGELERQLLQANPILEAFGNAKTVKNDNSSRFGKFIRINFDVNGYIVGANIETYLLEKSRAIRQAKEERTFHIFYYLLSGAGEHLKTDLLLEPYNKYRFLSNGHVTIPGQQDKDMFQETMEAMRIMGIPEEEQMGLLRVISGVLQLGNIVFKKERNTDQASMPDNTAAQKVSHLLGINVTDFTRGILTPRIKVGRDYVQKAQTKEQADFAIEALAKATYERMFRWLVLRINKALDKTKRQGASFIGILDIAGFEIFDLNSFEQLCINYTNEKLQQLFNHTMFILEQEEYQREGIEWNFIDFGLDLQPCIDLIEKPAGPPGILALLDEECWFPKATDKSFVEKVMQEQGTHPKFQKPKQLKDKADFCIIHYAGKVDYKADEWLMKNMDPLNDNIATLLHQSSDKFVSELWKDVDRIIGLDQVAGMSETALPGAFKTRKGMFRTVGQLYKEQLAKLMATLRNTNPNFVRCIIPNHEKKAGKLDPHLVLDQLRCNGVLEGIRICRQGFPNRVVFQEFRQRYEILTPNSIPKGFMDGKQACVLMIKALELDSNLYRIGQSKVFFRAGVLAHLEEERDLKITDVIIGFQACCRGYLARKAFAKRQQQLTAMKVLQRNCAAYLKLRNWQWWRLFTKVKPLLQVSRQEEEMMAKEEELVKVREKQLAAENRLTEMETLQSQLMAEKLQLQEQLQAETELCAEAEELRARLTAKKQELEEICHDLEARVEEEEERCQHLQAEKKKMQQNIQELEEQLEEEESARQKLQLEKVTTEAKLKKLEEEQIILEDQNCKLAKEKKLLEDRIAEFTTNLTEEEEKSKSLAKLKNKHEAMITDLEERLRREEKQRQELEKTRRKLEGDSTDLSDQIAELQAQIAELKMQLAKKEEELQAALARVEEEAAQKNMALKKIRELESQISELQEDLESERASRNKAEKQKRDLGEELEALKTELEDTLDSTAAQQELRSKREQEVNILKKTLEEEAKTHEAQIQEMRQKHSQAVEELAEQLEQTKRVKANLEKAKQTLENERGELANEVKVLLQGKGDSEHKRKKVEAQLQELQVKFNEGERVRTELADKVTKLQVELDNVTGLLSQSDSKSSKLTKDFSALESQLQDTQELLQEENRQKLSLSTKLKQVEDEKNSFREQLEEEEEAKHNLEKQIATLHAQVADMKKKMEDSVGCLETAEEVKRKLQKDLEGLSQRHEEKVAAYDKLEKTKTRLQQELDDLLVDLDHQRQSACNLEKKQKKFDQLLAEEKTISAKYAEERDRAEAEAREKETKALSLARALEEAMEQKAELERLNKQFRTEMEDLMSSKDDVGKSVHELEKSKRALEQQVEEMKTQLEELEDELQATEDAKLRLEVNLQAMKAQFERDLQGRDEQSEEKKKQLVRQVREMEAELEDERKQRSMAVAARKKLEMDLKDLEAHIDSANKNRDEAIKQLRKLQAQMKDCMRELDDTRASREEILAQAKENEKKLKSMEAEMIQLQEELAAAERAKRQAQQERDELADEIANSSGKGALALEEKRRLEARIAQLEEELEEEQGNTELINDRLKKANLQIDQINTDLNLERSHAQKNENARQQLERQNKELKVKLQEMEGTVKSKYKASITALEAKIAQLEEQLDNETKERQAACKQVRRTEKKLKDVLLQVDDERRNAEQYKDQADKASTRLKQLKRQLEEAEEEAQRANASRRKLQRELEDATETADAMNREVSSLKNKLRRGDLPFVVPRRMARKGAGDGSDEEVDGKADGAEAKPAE
Sequence of UniProt Q96PD2 (Q96PD2 whole entry): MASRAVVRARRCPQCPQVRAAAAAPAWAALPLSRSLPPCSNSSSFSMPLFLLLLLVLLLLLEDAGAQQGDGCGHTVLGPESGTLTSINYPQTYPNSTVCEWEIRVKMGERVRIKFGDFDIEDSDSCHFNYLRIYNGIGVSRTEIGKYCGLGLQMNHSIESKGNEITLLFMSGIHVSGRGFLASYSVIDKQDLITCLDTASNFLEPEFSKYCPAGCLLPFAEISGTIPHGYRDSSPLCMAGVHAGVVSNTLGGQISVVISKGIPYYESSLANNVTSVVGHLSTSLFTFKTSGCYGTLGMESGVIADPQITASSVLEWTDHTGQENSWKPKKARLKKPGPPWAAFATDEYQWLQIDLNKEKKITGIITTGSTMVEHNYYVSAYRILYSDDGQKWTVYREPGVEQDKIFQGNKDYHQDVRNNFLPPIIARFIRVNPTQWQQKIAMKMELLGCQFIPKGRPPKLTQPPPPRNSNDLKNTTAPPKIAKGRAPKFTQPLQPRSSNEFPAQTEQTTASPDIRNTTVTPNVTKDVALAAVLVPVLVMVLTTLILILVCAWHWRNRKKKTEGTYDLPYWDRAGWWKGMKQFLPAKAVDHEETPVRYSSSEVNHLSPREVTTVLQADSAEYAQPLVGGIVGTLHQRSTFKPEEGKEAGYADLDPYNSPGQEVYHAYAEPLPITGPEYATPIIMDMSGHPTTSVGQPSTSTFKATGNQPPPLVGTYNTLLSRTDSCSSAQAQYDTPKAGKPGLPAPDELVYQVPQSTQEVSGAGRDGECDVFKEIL
Sequence of UniProt P29323 (P29323 whole entry): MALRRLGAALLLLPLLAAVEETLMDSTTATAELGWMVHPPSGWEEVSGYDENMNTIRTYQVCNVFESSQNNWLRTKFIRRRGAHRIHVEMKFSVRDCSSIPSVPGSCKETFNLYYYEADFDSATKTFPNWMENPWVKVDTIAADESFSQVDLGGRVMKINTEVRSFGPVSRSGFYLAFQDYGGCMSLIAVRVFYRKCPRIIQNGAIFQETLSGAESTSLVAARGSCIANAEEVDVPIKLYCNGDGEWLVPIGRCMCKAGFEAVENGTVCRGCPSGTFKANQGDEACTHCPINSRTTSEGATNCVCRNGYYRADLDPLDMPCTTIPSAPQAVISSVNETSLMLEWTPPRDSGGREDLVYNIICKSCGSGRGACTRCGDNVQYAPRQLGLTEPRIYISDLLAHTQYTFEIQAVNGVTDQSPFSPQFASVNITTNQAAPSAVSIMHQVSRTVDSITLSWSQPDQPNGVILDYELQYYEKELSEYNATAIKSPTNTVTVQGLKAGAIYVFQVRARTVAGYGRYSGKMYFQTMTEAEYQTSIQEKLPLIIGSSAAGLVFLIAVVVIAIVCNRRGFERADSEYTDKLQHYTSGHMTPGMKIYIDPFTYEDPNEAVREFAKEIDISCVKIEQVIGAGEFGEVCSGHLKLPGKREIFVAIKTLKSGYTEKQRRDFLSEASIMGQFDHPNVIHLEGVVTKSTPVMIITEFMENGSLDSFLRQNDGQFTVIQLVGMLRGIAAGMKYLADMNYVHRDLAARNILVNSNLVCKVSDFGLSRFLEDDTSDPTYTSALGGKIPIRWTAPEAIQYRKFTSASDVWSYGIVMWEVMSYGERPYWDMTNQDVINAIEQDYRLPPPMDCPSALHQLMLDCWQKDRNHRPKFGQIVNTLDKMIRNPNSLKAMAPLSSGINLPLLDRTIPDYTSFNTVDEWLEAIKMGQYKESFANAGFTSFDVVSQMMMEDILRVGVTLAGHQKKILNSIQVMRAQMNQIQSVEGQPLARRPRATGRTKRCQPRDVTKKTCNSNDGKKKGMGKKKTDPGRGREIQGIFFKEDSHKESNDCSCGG
Sequence of UniProt O15372 (O15372 whole entry): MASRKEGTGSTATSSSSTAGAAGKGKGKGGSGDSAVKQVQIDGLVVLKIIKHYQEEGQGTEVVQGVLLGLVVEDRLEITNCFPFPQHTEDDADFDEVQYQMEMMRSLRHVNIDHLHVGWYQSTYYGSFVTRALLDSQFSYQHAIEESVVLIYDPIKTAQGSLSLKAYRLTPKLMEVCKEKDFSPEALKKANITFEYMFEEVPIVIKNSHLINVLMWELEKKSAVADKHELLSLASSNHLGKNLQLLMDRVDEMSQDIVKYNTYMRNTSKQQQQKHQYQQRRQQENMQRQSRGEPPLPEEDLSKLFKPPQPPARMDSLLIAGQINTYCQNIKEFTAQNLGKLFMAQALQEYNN
Sequence of UniProt P32119 (P32119 whole entry): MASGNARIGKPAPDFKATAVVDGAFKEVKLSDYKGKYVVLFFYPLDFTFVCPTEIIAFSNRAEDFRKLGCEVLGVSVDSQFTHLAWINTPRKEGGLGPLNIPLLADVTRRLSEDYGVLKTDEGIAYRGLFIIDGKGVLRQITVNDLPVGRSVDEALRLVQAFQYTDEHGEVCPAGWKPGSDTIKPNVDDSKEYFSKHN

Row | Target | lysine labeling ratio R10:1
1 | SPTAN1 (lysine site: K1288) (UniProt Q13813) | 1.21 (active)
2 | FOLR1 (lysine site: K62) (UniProt P15328) | 5.42 (inactive)
3 | TKT (lysine site: K16) (UniProt P29401) | 2.68 (inactive)
4 | TFRC (lysine site: K177) (UniProt P02786) | 2.39 (inactive)
5 | COPA (lysine site: K607) (UniProt P53621) | 1.94 (active)
6 | CSRP1 (lysine site: K112) (UniProt P21291) | 1.46 (active)
7 | TFRC (lysine site: K585) (UniProt P02786) | 4.53 (inactive)
8 | UniProt Q13131 (lysine site: K56) | 14.5 (inactive)
9 | IDE (lysine site: K364) (UniProt P14735) | 2.3 (inactive)
10 | UniProt P60866 (lysine site: K75) | 1.91 (active)
11 | CACNA2D1 (lysine site: K634) (UniProt P54289) | 3.07 (inactive)
12 | UniProt Q15149 (lysine site: K792) | 1.45 (active)
13 | CD97 (lysine site: K483) (UniProt P48960) | 5.15 (inactive)
14 | HM13 (lysine site: K61) (UniProt Q8TCT9) | 1.69 (active)
15 | SEMA3C (lysine site: K570) (UniProt Q99985) | 8.1 (inactive)
16 | HEG1 (lysine site: K1075) (UniProt Q9ULI3) | 3.38 (inactive)
17 | RPL28 (lysine site: K84) (UniProt P46779) | 2.27 (inactive)
18 | VDAC1 (lysine site: K201) (UniProt P21796) | 3.77 (inactive)
19 | RPS19 (lysine site: K97) (UniProt P39019) | 1.48 (active)
20 | PRDX2 (lysine site: K196) (UniProt P32119) | 2.99 (inactive)

Row | Target | lysine labeling ratio R10:1
21 | UniProt Q9UHN6 (lysine site: K1262) | 2.6 (inactive)
22 | GPC1 (lysine site: K347) (UniProt P35052) | 4.46 (inactive)
23 | CLTA (lysine site: K141) (UniProt P09496) | 2.25 (inactive)
24 | HSPD1 (lysine site: K301) (UniProt P10809) | 2.58 (inactive)
25 | HSPA8 (lysine site: K531) (UniProt P11142) | 3.46 (inactive)
26 | LAMC1 (lysine site: K1354) (UniProt P11047) | 1.67 (active)
27 | UniProt O60245 (lysine site: K223) | 5.15 (inactive)
28 | HNRNPC (lysine site: K94) (UniProt P07910) | 3.25 (inactive)
29 | UniProt Q15149 (lysine site: K3887) | 3.96 (inactive)
30 | DCBLD2 (lysine site: K391) (UniProt Q96PD2) | 3.28 (inactive)
31 | MYH9 (lysine site: K1775) (UniProt P35579) | 3.47 (inactive)
32 | UniProt O95084 (lysine site: K185) | 2.74 (inactive)
33 | LAMB1 (lysine site: K215) (UniProt P07942) | 2.29 (inactive)
34 | MYH9 (lysine site: K1631) (UniProt P35579) | 1.9 (active)
35 | EIF3H (lysine site: K274) (UniProt O15372) | 1.92 (active)
36 | G6PD (lysine site: K432) (UniProt P11413) | 1.85 (active)
37 | EPHB2 (lysine site: K158) (UniProt P29323) | 2.25 (inactive)
38 | CCT2 (lysine site: K82) (UniProt P78371) | 2.91 (inactive)
39 | H2AFY (lysine site: K18) (UniProt O75367) | 3.07 (inactive)
40 | WNT5A (lysine site: K348) (UniProt P41221) | 1.98 (active)
